Our source for the inhibition values is PubChem BioAssay AID2221 (Broad Institute, 2009).

Where “and” joins values, the source holds several entries; their conditions need not be identical. Identical values can stand only once. The whole screen tested about 290,000 compounds, of which about 2,200 (0.76%) were called active. No stated cut-off is given here; in the data, active means inhibition above about 30%; inconclusive means no clear call, values can overlap the other calls; inactive means below that. Many of the other results were omitted from the sample, so actives are more common in it than they were.

For this test, the target named is Protein RecA (Mycobacterium tuberculosis (strain ATCC 25618 / H37Rv)) (UniProt P9WHJ3). The test can be described thus: Mtb RecA intein splicing inhibitors, primary screen, biochemical, fluorescence, HTS (AID 2221).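 Further: 0% = vehicle wells and 100% = reference inhibitor control wells.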 To be noted: cell-free RecA intein splicing, hits give high values, concentration not given here.
Sequence of Protein RecA (Mycobacterium tuberculosis (strain ATCC 25618 / H37Rv)) (P9WHJ3 whole entry, looked up): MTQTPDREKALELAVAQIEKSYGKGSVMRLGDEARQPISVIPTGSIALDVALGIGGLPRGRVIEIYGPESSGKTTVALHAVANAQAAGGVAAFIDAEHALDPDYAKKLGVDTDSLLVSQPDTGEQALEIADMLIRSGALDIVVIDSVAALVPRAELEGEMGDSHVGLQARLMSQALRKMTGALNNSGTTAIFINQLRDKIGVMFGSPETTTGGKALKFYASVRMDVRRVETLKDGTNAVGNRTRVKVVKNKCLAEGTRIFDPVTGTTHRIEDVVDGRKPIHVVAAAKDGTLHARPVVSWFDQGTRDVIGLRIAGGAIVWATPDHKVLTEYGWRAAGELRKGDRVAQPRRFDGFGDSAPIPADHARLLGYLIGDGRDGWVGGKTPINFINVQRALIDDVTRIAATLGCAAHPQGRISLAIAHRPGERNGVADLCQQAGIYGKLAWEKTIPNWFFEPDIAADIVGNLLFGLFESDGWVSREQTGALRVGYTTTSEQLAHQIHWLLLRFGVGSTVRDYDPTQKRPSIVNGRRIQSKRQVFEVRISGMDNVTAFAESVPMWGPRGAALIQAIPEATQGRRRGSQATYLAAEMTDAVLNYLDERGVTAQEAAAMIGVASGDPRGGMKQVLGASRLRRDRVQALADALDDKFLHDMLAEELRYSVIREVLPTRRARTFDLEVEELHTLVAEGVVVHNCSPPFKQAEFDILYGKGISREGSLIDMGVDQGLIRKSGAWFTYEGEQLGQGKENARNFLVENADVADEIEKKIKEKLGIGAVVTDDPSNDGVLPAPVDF
In the case of `COC(=O)c1ccc(-n2cnc3ccccc32)nc1`, the inhibition was -0.81% (inactive).

`CC/C(=N\NC(=O)c1c(C)nc2ccccn12)c1ccc(Cl)cc1`: the inhibition was -3.74% (inactive).

As for `Cc1cccc(OC(C)C(=O)N2CCc3ccccc3C2)c1` (configuration not stated), the inhibition is 0.662% (inactive).

As to `COc1cccc(CN(C)C(=O)CC23CC4CC(CC(C4)C2)C3)c1OC`, the inhibition is 9.37% (inactive).

Regarding `Cc1ccc(CC2CC(=O)N(c3nc(C)cc(C)n3)C2=O)cc1` (configuration not stated), the inhibition was -1.07% (inactive).

Regarding `O=C(Nc1ccccc1-c1nnn(CC(=O)N2CCN(c3ccccc3)CC2)n1)c1cccs1`, the inhibition is 0.619% (inactive).

With `Cc1ccc(Cl)cc1NC(=O)C1CCN(S(C)(=O)=O)CC1`, the inhibition is 4.05% (inactive).

As for `CCN(CC)c1ccc2cc(C(N)=O)/c(=N\NC(=O)c3ccncc3)oc2c1`, the inhibition is -24.7% (inactive).

With `CC(NC(=O)c1ccco1)c1ccc2c(c1)OCO2` (configuration not stated), the inhibition was -3.46% (inactive).

Regarding `O=C1c2cccc3c([N+](=O)[O-])ccc(c23)C(=O)N1CC1CCCO1` (configuration not stated), the inhibition was -70.4% (inactive).

In the case of `Cc1ccc(F)cc1NC(=O)Cc1nn(C)c(=O)c2ccccc12`, the inhibition was -33.8% (inactive).

`CCn1c(CC(=O)Nc2ccccc2)nnc1SCC(=O)N1CCOCC1`: the inhibition is -3.34% (inactive).

For `COc1ccc(C(=O)NC(=S)NNC(=O)CCc2ccccc2)cc1`, the inhibition was 34.5% (active).

With `Oc1c(Cl)cc(Cl)c(Cl)c1Cc1c(O)c(Cl)cc(Cl)c1Cl`, the inhibition is 43.2% (active).

For the compound `Cc1ccccc1C(CC(=O)c1cccs1)C(C#N)C#N` (configuration not stated), the inhibition is 63.2% (active).

Consider `C=CCOc1ccc(/C=C2/C(=O)ON=C2C)cc1OCC`, for which the inhibition is 0.545% (inactive).

Regarding `CSc1ccccc1NC(=O)C(C)N1C(=O)c2ccccc2S1(=O)=O` (configuration not stated), the inhibition is 1.38% (inactive).

For `Cc1c(-c2nn(C)c(=O)c3ccccc23)oc2ccc(F)cc2c1=O`, the inhibition was 88.2% (active).

With `CN(c1cccc(NC(=O)Nc2ccc(Cl)cc2)c1)S(C)(=O)=O`, the inhibition was 4.89% (inactive).

As for `CCOC(=O)c1cc(NC(=O)c2ccc(Cl)cc2)c(=O)oc1-c1ccccc1`, the inhibition was -0.694% (inactive).

As for `COc1cccc(CNC(=O)C2CCCN(c3ncnc4c3nc3n4CCCCC3)C2)c1` (configuration not stated), the inhibition is 3.28% (inactive).

On to `Cc1cc(C)c(NC(=O)CN2C(=O)NC(Cc3ccccc3)C2=O)c(C)c1` (configuration not stated), for which the inhibition was 0.835% (inactive).

With `O=C(Nc1ncccc1O)c1ccc(S(=O)(=O)N2CCCCCC2)cc1`, the inhibition is -0.935% (inactive).

Regarding `Cc1ccc(SCC2=NNC(=O)C2)cc1`, the inhibition was 87.8% (active).

As to `O=c1[nH]c2ccccc2n2c(-c3ccccc3)nnc12`, the inhibition was 33.2% (active).

Take `O=C(CCN1C(=O)[C@@H]2Cc3ccccc3CN2C1=O)NCCc1ccccc1`: the inhibition was -9.37% (inactive).

`O=C(CN1CCN(S(=O)(=O)c2ccc(Br)cc2)CC1)Nc1ccccc1C(=O)c1ccccc1`: the inhibition was -0.838% (inactive).

With `CC(=O)c1cccc(NC(=O)c2ccncc2)c1`, the inhibition is -0.301% (inactive).

For the compound `C/C(N)=C(/C#N)C(=O)COC(=O)C1=NN(c2ccccc2)C(=O)CC1`, the inhibition is -0.739% (inactive).

Regarding `Cc1nn(CC(=O)NC2CCCCC2)c(=O)c2cccn12`, the inhibition is -1.92% (inactive).

Consider `Cc1cc(C)n2nc(C(=O)NC(C)(C)C)nc2n1`, for which the inhibition is -3.67% (inactive).

As to `COc1ccc(C2/C(=C(/O)c3ccccc3)C(=O)C(=O)N2C)c(OC)c1` (configuration not stated), the inhibition is 1.48% (inactive).

On to `Brc1ccc(-c2n(-c3ccccn3)c3ccccc3[n+]2-c2ccccn2)cc1`, for which the inhibition was 6.87% (inactive).

Consider `COc1cccc(/C=N/Nc2ncc(C(F)(F)F)cc2Cl)c1O`, for which the inhibition is -2.37% (inactive).

As to `Cc1cccc(CS(=O)(=O)c2ncc(Cl)c(C(=O)Nc3ccc(F)cc3)n2)c1`, the inhibition is 31.6% (active).

As for `COc1cc(/C=C2/C(=O)NN(c3cccc(Cl)c3)C2=O)cc(Br)c1O`, the inhibition is 9.85% (inactive).

For the compound `CCCC/C(C)=N/NC(=O)NC1CCCCC1`, the inhibition is -5.59% (inactive).

With `CCCc1[nH]nc2c1C(c1ccc(OC)c(Cn3nc(C)c(Br)c3C)c1)C(C#N)=C(N)O2` (configuration not stated), the inhibition is 16.3% (inactive).

`COc1ccc(CCNC(=O)CCC(=O)NC2CCCCC2)cc1OC`: the inhibition is -0.371% (inactive).

For the compound `COc1cccc(Nc2nc(N)c([N+](=O)[O-])c(NCc3ccco3)n2)c1`, the inhibition is 9.57% (inactive).

As for `O=[N+]([O-])c1ccc2nc(-c3ccccn3)[nH]c2c1`, the inhibition is 0.606% (inactive).

On to `Cc1ccc(C(=O)N/N=C\c2cc(Br)c(Br)o2)cn1`, for which the inhibition was 32% (active).

`COc1ccc(CN(C)C(=O)CC(c2ccccc2)c2ccccc2)cc1`: the inhibition was 12% (inactive).

With `CCc1ccc2nc(Nc3ncc(C(C)=O)c(C)n3)nc(C)c2c1`, the inhibition was 1.55% (inactive).

For `CC(C)(C)OC(=O)c1c(N)n(CCCN2CCCC2=O)c2nc3ccccc3nc12`, the inhibition was -350% (inactive).

Consider `COc1ccc(/C=C2/C(=O)N(c3ccccc3)N=C2C)c(OC)c1`, for which the inhibition was 70% (active).

For `C/C(=N\NC(=O)COc1ccc(C)cc1[N+](=O)[O-])c1ccc2c(c1)OCCO2`, the inhibition is 1.11% (inactive).

Regarding `O=C(Oc1cccc(O)c1)C1CCCCC1`, the inhibition is -20.9% (inactive).

As to `O=C(CN1CCc2cc3c(cc2C1)OCCCO3)Nc1ccccc1`, the inhibition is 1.99% (inactive).

Consider `O=c1[nH]n2c(-c3ccccc3)nc(O)c2c2ccccc12`, for which the inhibition was -1.37% (inactive).

`CSc1ncc(Cl)c(C(=O)Nc2cc(C)ccc2C)n1`: the inhibition is -0.95% (inactive).

`Cc1nnc(NC(=O)CCCOc2ccccc2)s1`: the inhibition is -1.92% (inactive).

Regarding `Cc1ccc(CC2C(=O)N(c3ccc(F)cc3)C(=O)C2C)cc1` (configuration not stated), the inhibition was -0.367% (inactive).

For `Cc1nc(-c2ccccc2)sc1C1(C)CC(c2cccnc2)=NO1` (configuration not stated), the inhibition is 1.29% (inactive).

For the compound `O=C(C(Cc1ccccc1)n1cccc1)N1CCN(C2CCCCC2)CC1` (configuration not stated), the inhibition was 1.21% (inactive).

With `O=S(=O)(Nc1n[nH]c(C(F)(F)F)n1)c1ccccc1`, the inhibition was -1.49% (inactive).

For `O=C(CCN1C(=O)[C@@H]2Cc3ccccc3CN2C1=O)NCc1ccccc1`, the inhibition was -0.00645% (inactive).

As to `CCCCCCCCCCOC(=O)Cn1c(COc2ccc(C)cc2)[n+](C)c2ccccc21`, the inhibition is 51.7% (active).

In the case of `CC1(N2CCOCC2)CC2(O)C(=[N+]1[O-])CCc1nonc12` (configuration not stated), the inhibition is 59.8% (active).

On to `O=C(CN1CCCC1)Nc1sc2c(c1C(=O)Nc1ccccc1)CCCC2`, for which the inhibition is -1.42% (inactive).

With `C[n+]1ccc(C(=O)NCc2ccccc2)cc1`, the inhibition is 1.21% (inactive).

Turning to `Cc1ccc(S(=O)(=O)NC2(C(F)(F)F)NC(=O)N(CCc3ccccc3)C2=O)cc1` (configuration not stated), the inhibition was -2.6% (inactive).

As for `Cc1c(Cl)cccc1NC(=O)CCC(=O)N/N=C/c1ccco1`, the inhibition was -1.26% (inactive).

On to `CC1=NN(c2cccc(Cl)c2)C(=O)C12CC(C)=C(C)CS2` (configuration not stated), for which the inhibition is 31.7% (active).

For the compound `Cc1cc(/C=C2/SC(=O)N(CC(=O)OC(C)C)C2=O)c(C)n1C`, the inhibition is -2.4% (inactive).

As to `O=C(Nc1ccccc1Cl)Nc1cccc2cccnc12`, the inhibition was 6.8% (inactive).

On to `O=C(CSc1nc(Nc2ccccc2)nc(N2CCOCC2)n1)Nc1cc(Cl)ccc1O`, for which the inhibition is 2.06% (inactive).

Take `O=C(Cc1cc(=O)[nH][nH]1)N/N=C/c1ccccc1[N+](=O)[O-]`: the inhibition is 86.9% (active).

As for `CC(OC(=O)CNC(=O)c1cccc(F)c1)C(=O)NC1CCCCC1C` (configuration not stated), the inhibition was -0.912% (inactive).

With `CCOC(=O)N1CCC(c2cc(=O)n(-c3ccccc3)[nH]2)CC1`, the inhibition was 95.5% (active).

As to `COCC(C)OC(=O)c1c(N)n(CCCN2CCOCC2)c2nc3ccccc3nc12` (configuration not stated), the inhibition is -97.2% (inactive).

Consider `Cc1nn(-c2ccccc2)c(C)c1NC(=O)COC(=O)c1cc(Cl)ccc1O`, for which the inhibition was 0.496% (inactive).

In the case of `CCOc1ccc(C(c2c(C)[nH][nH]c2=O)c2c(C)[nH][nH]c2=O)cc1OCC`, the inhibition is 98.1% (active).

For the compound `C=CCOC(=O)C1=C(C)OC(N)=C(C#N)C1c1ccc(F)cc1` (configuration not stated), the inhibition is 5.83% (inactive).

`Oc1ccc(/C=N/Nc2nc(-c3ccccc3F)nc3ccccc23)c(O)c1`: the inhibition was 10.7% (inactive).

For `COc1ccc(N2CC(C(=O)NCCS(=O)(=O)N3CCN(c4ccccc4)CC3)CC2=O)cc1` (configuration not stated), the inhibition is -1.96% (inactive).

Take `CC1(C)CC(=O)c2cnc3nc4ccccc4n3c2C1`: the inhibition is -0.669% (inactive).

Regarding `Cc1ccc(SC(CC(=O)c2ccc(C(C)(C)C)cc2)C(=O)O)cc1` (configuration not stated), the inhibition was 8.11% (inactive).

With `NC1=NN(c2cccc(C(=O)O)c2)C(=O)C1`, the inhibition was 83.8% (active).

With `COc1ccccc1-n1nnnc1S(=O)(=O)Cc1ccc(Cl)cc1`, the inhibition is 81.5% (active).

Take `CC1(C)CC(=O)C(N=Nc2ccc(S(=O)(=O)N3CCCCCC3)cc2)=C(O)C1`: the inhibition was -0.925% (inactive).

Consider `CCN1C(=O)[C@@H]2[C@@H](c3ccc(-c4ccccc4)cc3)N3CCCC[C@@]3(C(=O)OC)[C@@H]2C1=O`, for which the inhibition was 2.14% (inactive).

Turning to `O=C(NCCc1ccccc1)Oc1ccc(Cl)cc1`, the inhibition was 6.61% (inactive).

`COc1cc(/C(=C/c2ccccc2)c2ccccc2)c2c(c1)oc1ccccc12`: the inhibition was -0.274% (inactive).

Take `O=S(N1CCCCCC1)C12CC3CC(CC(C3)C1)C2` (configuration not stated): the inhibition is -0.132% (inactive).

Turning to `COc1ccc(N(CC(=O)NCC2CCCO2)C(=O)CCC(=O)Nc2nccs2)c(OC)c1` (configuration not stated), the inhibition is 1.28% (inactive).

With `Cc1[nH]c2ccccc2c1C(=O)CN1CCCC(C)C1` (configuration not stated), the inhibition is -2.48% (inactive).

Turning to `CCc1c(-c2ccccc2)nc(N)c(C#N)c1-c1cccs1`, the inhibition is 4.71% (inactive).

In the case of `Nc1[nH]c(=S)nc2nc(-c3ccccc3)c(-c3ccccc3)nc12`, the inhibition is -3.24% (inactive).

As for `COC(=O)[C@H]1[C@H]2C[C@H]3c4[nH]c5ccccc5c4CCN3C[C@@H]2CC[C@@H]1O`, the inhibition is 0.605% (inactive) and -6.9% (inactive).

Regarding `COc1ccc(C(=O)NC2CC(C)(C)NC(C)(C)C2)cc1OC`, the inhibition is 0.554% (inactive).

As for `O=C(CN1C(=O)CC(c2ccccc2)=Nc2ccccc21)NC1CCCCC1`, the inhibition was -1.07% (inactive).
